Bioassay records: PubChem BioAssay, National Center for Advancing Translational Sciences (NCATS)
Rows were chosen to be rich in hits. Some 3.2% of all compounds tested hit in one or more screens of this group.
p53null 39C kill: kills p53 null cells at the nonpermissive temperature; H1299 p53-null (neo) cells, 39C, ATPlite viability, 24 h; AID 904; Potency, µM (series often up to 46.1 µM), inactives show at the highest dose activity, negative = cell killing, most hits filed as cytotoxic; actives 0.97% (n = 55,000);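 note: 0% = DMSO only and -100% = full killing by 100 µM tamoxifen; nearly all actives have a fitted effect of over 50% in size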
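Following overnight plating at 37C (600 cells/well), H1299-neo or H1299-p53A138V cells are dosed up to 46 uM. Incubation lasts 24 hr at 39C before ATP detection.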
p53null 32C tox: kills p53 null cells at the permissive temperature; Potency, µM (highest dose often 46.1 µM), for the others: top-dose activity change, negative = cytotoxicity, usual class: cytotoxic; actives 0.62% (n = 55,000); AID 903; H1299-neo p53 null cells, ATP luminescence, 24 h, 32C;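 note: 0% = DMSO only and -100% = full killing by 100 µM tamoxifen; nearly all actives have a fitted effect of over 55% in size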
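We seeded p53-null H1299-neo cells, incubated them overnight at 37C, and added compounds across a range up to 46 uM. After 24 hours at 32C, ATP reagent was applied for 20 min at room temperature and luminescence recorded.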
mTORC1 inh: reduces mTORC1 signaling in Tsc2 and p53 null MEF cells | Tsc2-/- p53-/- MEF, phospho-rpS6 immunofluorescence/PI, 24 h | Potency, µM (doses to about 38.3 µM), for the others: at the top dose activity change, negative = inhibition, actives largely listed as inhibitors | actives 0.78% (n = 44,000);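 note: plate controls were DMSO for no effect and rapamycin for full effect; nearly all actives have a fitted effect of over 50% in size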
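Immunofluorescence of rpS6 phosphorylation in Tsc2-/-, p53-/- MEFs after 24 h compound exposure, normalized to propidium iodide signal. Activity is expressed as % positive cells, thresholded with 7.5 nM rapamycin.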
PMP22 txn: PMP22 gene transcription modulation. S16 Pmp22-F2sN Schwann cells, FLuc/NLuc coincidence luminescence, 24 h. Potency, µM (highest dose often 57.5 µM), for the others: at the highest dose activity change, negative = inhibition, most hits filed as inhibitors. actives 2% (n = 43,000). AID 1508649; active = clear falling dose curves in both reporters; inconclusive = both reporters move, but less clearly or upward; inactive = either reporter flat; the % is the NLuc reporter signal
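Luminescent read-out of sequential FLuc and NLuc signals from a reporter embedded in the Pmp22 3' UTR of S16 Schwann cells, taken after 24 h compound exposure at 37C; compounds reducing both signals score as inhibitors of expression.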
S16 viability: cytotoxicity in S16 Pmp22-F2sN Schwann cells; S16 Pmp22-F2sN Schwann cells viability, CellTiter-Glo, 24 h; Potency, µM (titrated, usually from 57.5 µM), for inactives: at the top dose activity change, negative = cytotoxicity, most hits filed as cytotoxic; actives 0.48% (n = 43,000); AID 1508642; note: nearly all actives have a fitted effect of over 65% in size
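S16 Pmp22-F2sN Schwann cells (500-1,000/well) in phenol-red-free DMEM with 10% FBS received 23 nL compound by pin tool for 24 h at 37 °C. Viability was then read as CellTiter-Glo luminescence after 15 min at room temperature.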
* hit, by the source's call; ? = inconclusive; · = not tested or not shown. Unless noted, calls come from the whole dose curve; as a rule, active = well fitted curve in the direction sought with a large enough effect; inconclusive = small, poorly fitted or top-dose-only effect, or another doubt; inactive = no such curve, though single readings can be large; an effect the other way counts as inactive or inconclusive. Unless noted, % is set by controls: 0 for no effect and ±100 for the full control effect; potency is the fitted concentration of half-maximal effect.

SMILES | p53null 39C kill | p53null 32C tox | mTORC1 inh | PMP22 txn | S16 viability
Cc1cc(Cl)ccc1NC(=O)CN1C(=O)C(=O)c2ccccc21 | -16.2% | -8.4% | 10.4µM* | ? | ?
COc1ccc(-n2ccnc(NCc3ccccc3Cl)c2=O)cc1OC | -5.3% | -5.6% | 5.6% | 37.3% | ?
COc1cc(C2CC(=O)Nc3c2c(=O)[nH]c2nc4ccccc4n32)ccc1O (configuration not stated) | -15.5% | 18.0% | -4.9% | -3.6% | -1.2%
Cc1ccccc1OCC(=O)Nc1ccc2nc(SCC(=O)N3CCOCC3)sc2c1 | -17.7% | -17.0% | -12.5% | 5.7% | -0.7%
CCOC(=O)c1c(-c2ccccc2)csc1NC(=O)c1nc(S(=O)(=O)CC)ncc1Cl | ? | 13.4% | ? | 4.5µM* | 11.2µM*
Cc1ccc(C(=O)Nc2ccc(C(=O)OCc3cc(=O)n4ccsc4n3)cc2)cc1 | -0.6% | -0.8% | 0.0% | -2.9% | 7.5%
O=C(Cn1cc(S(=O)(=O)Cc2cccc(Cl)c2)c2ccccc21)Nc1ccccc1C(F)(F)F | -12.2% | -3.9% | 18.5µM* | ? | ?
Cc1ccc2nc(/C(C#N)=C/c3ccc(-c4ccc(F)cc4F)o3)[nH]c2c1 | 7.94µM* | -16.1% | -7.5% | -37.7% | -2.1%
CC(C)(C)c1ccc(C(=O)Nc2ccc(C(=O)OCc3cc(=O)n4ccsc4n3)cc2)cc1 | 2µM* | ? | 13.3% | ? | ?
CC(c1ccccc1)n1cc2c(c1-c1ccccc1Br)c(=O)n(C)c(=O)n2C (configuration not stated) | 10.3% | 15.4% | -12.2% | -6.8% | -8.8%
CCS(=O)(=O)c1ccccc1C(=O)Nc1ccc(-c2nc3ccccc3s2)cc1 | -14.8% | -3.6% | 10.9% | -13.8% | 13.5%
CC(=O)c1cc(-c2ccccc2)n(CCC(=O)NC2CCCCC2)c1C | 9.6% | 2.1% | -0.7% | -3.4% | 2.9%
COc1ccccc1CCNC(=O)C1CCN(c2nnc(C)c3c(C)n(-c4ccc(C)cc4)nc23)CC1 | 10µM* | -13.2% | -9.2% | ? | ?
Cc1ccc(/C=C/c2nc3ccccc3n2S(=O)(=O)c2cccc(Cl)c2)cc1 | 3.16µM* | 3.16µM* | -5.0% | -19.6% | ?
O=S(=O)(Nc1cccc(-c2ccc(N3CCCCC3)nn2)c1)c1cccs1 | 10µM* | 15.8µM* | 0.8% | · | ·
Cc1ccc(NC(=O)c2ccc3c(O)c(S(=O)(=O)c4ccccc4)c(=O)[nH]c3c2)cc1Cl | -20.9% | -11.3% | -3.7% | -27.0% | -4.5%
CCc1nnc(NC(=O)c2nc(S(=O)(=O)Cc3ccc(C)cc3)ncc2Cl)s1 | 15.8µM* | ? | ? | ? | ?
COc1ccc(N(CC(=O)Nc2cc(OC)cc(OC)c2)S(=O)(=O)c2c(C)noc2C)cc1 | 7.1% | 18.5% | -0.6% | ? | -20.4%
CCS(=O)(=O)c1oc(-c2ccc(F)cc2)nc1S(=O)(=O)c1ccccc1 | 27.8% | ? | 0.131µM* | 2.51µM* | 3.16µM*
Cc1ccc2nc(-c3ccc(NC(=O)CN4C(=O)c5ccccc5C4=O)cc3)sc2c1 | · | 22.4µM* | · | · | ·
C=Cc1ccc(Cn2c(C(=O)O)c(CNCc3ccc(F)cc3)c3ccc(C)cc32)cc1 | ? | 46.8% | -13.6% | ? | 28.2µM*
CCS(=O)(=O)c1ncc(Cl)c(C(=O)Nc2c(C(=O)Nc3cccc(C)c3)oc3ccccc23)n1 | ? | ? | ? | 3.18µM* | 2.24µM*
COc1cccc(C(=O)Nc2cccc(-c3cn4ccsc4n3)c2)c1OC | 12.6µM* | -28.8% | 0.4% | 5.2% | -8.2%
COc1ccc(N2CCN(C(=O)C(C)n3nc(C)c4sc5ccccc5c4c3=O)CC2)cc1 (configuration not stated) | 12.6µM* | -20.3% | 1.31µM* | ? | 11.7%
COc1cccc(NC(=O)Nc2cc(-c3cn4cccnc4n3)ccc2C)c1 | ? | -10.1% | 4.0% | ? | 8.8%
SMILES | p53null 39C kill | p53null 32C tox | mTORC1 inh | PMP22 txn | S16 viability
COc1cccc(CNC(=O)Cn2ccc3cc(S(=O)(=O)N4CCCC4)ccc32)c1OC | 3.2% | -4.1% | -13.7% | -2.2% | -3.3%
O=C(Nc1c(C(=O)Nc2cccc(C(F)(F)F)c2)oc2ccccc12)c1cc(=O)c2ccccc2o1 | 14.3% | 0.4% | 5.0% | 2.2% | 5.7%
COc1cccc(NC(=O)Nc2cc(-c3cn4cccnc4n3)ccc2OC)c1 | 7.94µM* | 15.8µM* | -4.6% | ? | 2.5%
CCOC(=O)c1cc2c(=O)n3ccccc3nc2n(CC2CCCO2)c1=NC(=O)c1ccc(C)cc1 (configuration not stated) | 0.9% | 5.8% | 0.0% | ? | ?
Nc1c(C(=O)Nc2ccccc2Cl)c2ccccn2c1C(=O)c1ccc(Cl)cc1 | -7.2% | -0.7% | -7.8% | 11.5% | -10.1%
CC(=O)c1ccc(NC(=O)c2nc3ccccc3n(C)c2=O)cc1 | 3.3% | 2µM* | -6.6% | -2.4% | -20.9%
CC(C)(C)c1ccc(C(=O)NCC(c2cccs2)S(=O)(=O)c2cccs2)cc1 (configuration not stated) | 19.8% | 38.1% | 1.3% | ? | ?
COC(=O)c1ccc(Cn2c(SCC(=O)NCc3ccccc3)nc3ccccc32)cc1 | 0.0% | 4.0% | -2.0% | ? | -1.9%
Cn1c(=O)c2c(nc(N3CCOCC3)n2Cc2ccccc2)n(C)c1=O | -1.9% | -3.7% | -0.1% | -6.5% | 11.4%
Cc1ccc(NS(=O)(=O)c2c(C(=O)N3CCCCCC3)c(C)n(C)c2C)cc1F | -21.4% | 10.4% | 0.0% | 10.2% | -0.8%
CCc1ccc(OCC(=O)N(Cc2ccc(C)cc2)Cc2ccco2)cc1 | 11.0% | 22.3% | 4.14µM* | ? | 7.6%
CCOc1ccccc1/C=C/c1onc(C)c1S(=O)(=O)N1CCC(C(=O)N(CC)CC)CC1 | 10.1% | 36.9% | -5.2% | ? | ?
CCn1ccc2c(OCC(=O)Nc3ccccc3C)cccc2c1=O | 7.5% | -7.1% | -8.0% | ? | -9.1%
CCOc1ccc(CCNC(=O)c2cc3cc4ccc(OC)cc4nc3s2)cc1OCC | 10.1% | -1.8% | -11.6% | -10.3% | 4.9%
CCCOc1ccc(C(=O)Nc2cccc(NC(=O)c3ccc(Cl)cc3Cl)c2)cc1 | ? | ? | -10.2% | ? | 14.1µM*
O=C(CN1C(=O)C2(SCC(=O)N2c2ccccc2)c2ccccc21)NCc1ccccc1Cl (configuration not stated) | 4.3% | -2.4% | 1.0% | ? | 9.1%
Cc1c(C(=O)NCc2ccccc2)sc2nc[nH]c(=O)c12 | -2.2% | 5.7% | -8.3% | -38.2% | -0.4%
CCOc1ccc(NC(=O)c2sc3nc4c(cc3c2N)CCCCCC4)cc1 | -14.3% | -15.6% | 20.7µM* | ? | -0.1%
CC1CCCN(C(=O)c2cc3ccc4cccnc4c3[nH]2)C1 (configuration not stated) | 2µM* | 1µM* | -8.2% | -14.6% | -11.6%
